Experimental data from PubChem BioAssay (Tox21).
Several values for one entry are separate records, joined by “and”; a condition that tells them apart may be missing. Equal values may be shown once. Records with an inconclusive call do not appear. Entries that show only a call come without a potency. Some structures have more than one record in an assay (separate samples or runs), and their calls can disagree. Activity calls are given as the source filed them. Calls come from the whole dose curve.
Potency is the fitted concentration of half-maximal effect.

Experiment: Nuclear factor erythroid 2-related factor 2/antioxidant responsive element (Nrf2/ARE) small molecule agonists: luciferase reporter gene qHTS assay in human keratinocytes (AID 1919969); note: nearly all actives have a fitted effect of over 35% in size
Conditions: KeratinoSens HaCaT ARE-luciferase, luminescence, 24 h; series mostly up to 92.4 µM
Description: National Center for Advancing Translational Sciences [NCATS]
Division of Preclinical Innovation [DPI]
U.S. Environmental Protection Agency [EPA]
National Institutes of Environmental Health Sciences [NIEHS]
National Toxicology Program [NTP]
U.S. Food and Drug Administration [FDA]
Oxidative stress has been implicated in the pathogenesis of a variety of diseases ranging from cancer to neurodegeneration. The antioxidant response element (ARE) signaling pathway plays an important role in the amelioration of oxidative stress. The KeratinoSens (Givaudan, Switzerland) is an in vitro test method which quantifies luciferase induction as a measure of activation of Keap1-Nrf2-antioxidationt/electrophile response element (ARE) dependant pathway in HaCaT human keratinocytes stably transfected with a selectable plasmid. The KeratinoSens assay is a cell-based assay with a reporter cell line to detect potential skin sensitizers by their ability to induce the Nrf2/ARE-response. The activation of the report gene under culture conditions can be detected by ONE-Glo Luciferase Assay System (Promega, Madison, WI). This cell line has been used to screen the Tox21 10K compound library to identify agonists that induce oxidative stress. The cytotoxicity of the Tox21 compound library against the KS-ARE cell line was tested in parallel by measuring the cell viability using CellTiter- Fluor assay system (Promega, Madison, WI) in the same wells.
HaCaT derived cell line KeratinoSens were dispensed at 1,500 cells/5uL/well in 1536-well white wall/solid bottom plates using a Multidrop Combi (ThermoFisher Scientific, Waltham, MA) dispenser. After the assay plates were incubated at 37 C/5% CO2 for 5 h, 23 nL of compounds dissolved in DMSO, positive controls or DMSO only was transferred to the assay plate by a pintool workstation (Kalypsys, San Diego, CA). The plates were incubated at 37 C/5% CO2 for 23 h, followed by addition of 1uL/well of CellTiter-Fluor reagent into the assay plates using a Flying Reagent Dispenser (Aurora Discovery, San Diego, CA) for cell viability readout that measures cytotoxicity. After 1 h incubation at 37 C/5% CO2 the fluorescence intensity was measured using a ViewLux (PerkinElmer, Shelton, CT) plate reader. Then 4uL/well of One-Glo were added using a Flying Reagent Dispenser. After the plates were incubated at room temperature for 30 min, the luminescence intensity in the assay plates was measured using ViewLux plate reader.
In the case of `O=C(O)CCl`, the Potency is reported as “inactive”.
For `O=C(O)Cc1ccccc1`, the Potency was “inactive”.
With `C=CC(=O)NC(C)(C)CC(C)=O` the Potency was “inactive”.
For `NN=C(N)N`, the Potency was “inactive”.
For `Clc1ccc(C(Cl)(Cl)Cl)cn1`, the Potency was “inactive”.
With `CCNc1nc(Cl)nc(NC(C)(C)C#N)n1` the Potency was “inactive”.
In the case of `C[C@@H]1CN(C2CCC(C#N)(c3ccc(F)cc3)CC2)CC[C@]1(C(=O)O)c1ccccc1` (stereo not given in full), the Potency is reported as “inactive”.
With `Cc1ccc([N+](=O)[O-])cc1` the Potency was “inactive”.
For `C#CCOC(C(=O)OCCN(C)C)(c1ccccc1)c1ccccc1`, the Potency was “inactive”.
For `CC1CC(CC2CCC(N)C(C)C2)CCC1N` (stereo not given), the Potency was “inactive”.
With `c1cc2c3c(cccc3c1)CC2` the Potency was “inactive”.
For `C[C@]12C=CC3=C4CCC(=O)C=C4CC[C@H]3[C@@H]1CC[C@@H]2O`, the Potency was 27.1 µM (active) and 58 µM (active).
In the case of `O=C(NC(=O)c1ccccc1Cl)Nc1ccc(OC(F)(F)F)cc1`, the Potency is reported as “inactive”.
With `CN(C)C(=O)Nc1cccc(C(F)(F)F)c1` the Potency was “inactive”.
In the case of `Cc1ccc([N+](=O)[O-])cc1C`, the Potency is reported as “inactive”.
For `CCCCCCOC(=O)c1ccccc1C(=O)OCCCCCC`, the Potency was “inactive”.
In the case of `CC12CC1(C)C(=O)N(c1cc(Cl)cc(Cl)c1)C2=O` (stereo not given), the Potency is reported as “inactive”.
In the case of `Cc1ccc(N=C=O)cc1N=C=O`, the Potency is reported as 62.7 µM (active) and 48.6 µM (active).
In the case of `Nc1ccc([N+](=O)[O-])cc1N`, the Potency is reported as 34.4 µM (active).
For `C=CCc1cc(OC)c2c(c1)OCO2`, the Potency was “inactive”.
In the case of `Cc1cc(-c2cc(C)c(N)c(C)c2)cc(C)c1N`, the Potency is reported as “inactive”.
In the case of `CC[n+]1ccccc1`, the Potency is reported as “inactive”.
With `ClC1(Cl)C2(Cl)C3(Cl)C4(Cl)C(Cl)(Cl)C5(Cl)C3(Cl)C1(Cl)C5(Cl)C24Cl` (stereo not given) the Potency was “inactive”.
In the case of `Nc1ccc(-c2ccccc2)cc1`, the Potency is reported as 13.7 µM (active).
For `O=C(O)C(F)(F)C(F)(F)C(F)(F)C(F)(F)C(F)(F)C(F)(F)F`, the Potency was “inactive”.
In the case of `O=[N+]([O-])c1ccccc1-c1ccccc1`, the Potency is reported as “inactive”.
With `COS(=O)(=O)c1ccc(C)cc1` the Potency was “inactive”.
For `CN(C)CCc1c[nH]c2cccc(OP(=O)(O)O)c12`, the Potency was “inactive”.
For `Oc1c(Br)cc(Br)cc1Br`, the Potency was “inactive”.
With `Cc1cc(N=Nc2ccccc2C)ccc1N` the Potency was “inactive”.
For `CC(C)Nc1nc(Cl)nc(NC(C)C)n1`, the Potency was “inactive”.
In the case of `OC(O)C(Cl)(Cl)Cl`, the Potency is reported as “inactive”.
For `CCOC(=O)C(c1c(O)c2ccccc2oc1=O)c1c(O)c2ccccc2oc1=O`, the Potency was “inactive”.
For `CCCCCCCCC(=O)NCc1ccc(O)c(OC)c1`, the Potency was “inactive”.
In the case of `CCCCCCCCSC(=O)Oc1cc(Cl)nnc1-c1ccccc1`, the Potency is reported as “inactive”.
In the case of `O=c1[nH]c2ccccc2c(=O)o1`, the Potency is reported as “inactive”.
With `CCCCON=O` the Potency was “inactive”.
With `CC[n+]1c(-c2ccccc2)c2cc(N)ccc2c2ccc(N)cc21` the Potency was “inactive and 10.6 µM (active)”.
With `CC(COc1ccc(Oc2ccccc2)cc1)Oc1ccccn1` (stereo not given) the Potency was 17.2 µM (active).
In the case of `CC(=O)C1CCOC1=O` (stereo not given), the Potency is reported as “inactive”.
